Substitutions are numbered along the chain they refer to.
Legend:
Assay in all cases: PBM; 200 nM protein, PBS
Details in all cases: dsDNA, one strand shown
PRRX1 [1] = target: PRRX1 (Homo sapiens, UniProt P54821 80-166, F113S)
VAX1 [2] = target: VAX1 (Homo sapiens, UniProt Q5SQQ9 86-172)
VAX1 [3] = target: VAX1 (Homo sapiens, UniProt Q5SQQ9 86-172, T142I)
PRRX1 [4] = target: PRRX1 (Homo sapiens, UniProt P54821 80-166)
VAX1 [5] = target: VAX1 (Homo sapiens, UniProt Q5SQQ9 86-172, K157R)
NKX2-6 [6] = target: T1, NKX2-6 (Homo sapiens, UniProt A6NCS4 118-204, R150C)
T1 sequence: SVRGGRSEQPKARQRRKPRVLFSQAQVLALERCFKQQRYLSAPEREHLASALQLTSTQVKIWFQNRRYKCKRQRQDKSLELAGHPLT

NKX2-6 [7] = target: T2, NKX2-6 (Homo sapiens, UniProt A6NCS4 118-204)
T2 sequence: T1 sequence with C33R

NKX2-6 [8] = target: T3, NKX2-6 (Homo sapiens, UniProt A6NCS4 118-204, F151L)
T3 sequence: T1 sequence with C33R, F34L

PITX2 = PITX2 (Homo sapiens, UniProt Q99697 72-157)
HESX1 = HESX1 (Homo sapiens, UniProt Q9UBX0 95-180)
Sequence of HESX1 (Q9UBX0 95-180): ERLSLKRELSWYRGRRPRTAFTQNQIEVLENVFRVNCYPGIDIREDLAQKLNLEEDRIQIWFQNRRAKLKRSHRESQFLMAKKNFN

HOXA2 [9] = target: HOXA2 (Homo sapiens, UniProt O43364 129-215, R185T)
Sequence of HOXA2 (Homo sapiens, UniProt O43364 129-215, R185T) (O43364 129-215 R185T): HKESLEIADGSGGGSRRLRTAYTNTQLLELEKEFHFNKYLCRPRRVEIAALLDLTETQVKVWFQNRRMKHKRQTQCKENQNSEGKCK

HOXA2 [10] = target: HOXA2 (Homo sapiens, UniProt O43364 129-215, R185K)
Sequence of HOXA2 (Homo sapiens, UniProt O43364 129-215, R185K) (O43364 129-215 R185K): as the sequence (O43364 129-215 R185T) above, with T57K counted along it

HOXA2 [11] = target: HOXA2 (Homo sapiens, UniProt O43364 129-215, Y150S)
Sequence of HOXA2 (Homo sapiens, UniProt O43364 129-215, Y150S) (O43364 129-215 Y150S): as the sequence (O43364 129-215 R185T) above, with Y22S, T57R counted along it

HOXA2 [12] = target: HOXA2 (Homo sapiens, UniProt O43364 129-215)
Sequence of HOXA2 (Homo sapiens, UniProt O43364 129-215) (O43364 129-215): as the sequence (O43364 129-215 R185T) above, with T57R counted along it

HOXB6 [13] = target: HOXB6 (Homo sapiens, UniProt P17509 132-218, K202E)
Sequence of HOXB6 (Homo sapiens, UniProt P17509 132-218, K202E) (P17509 132-218 K202E): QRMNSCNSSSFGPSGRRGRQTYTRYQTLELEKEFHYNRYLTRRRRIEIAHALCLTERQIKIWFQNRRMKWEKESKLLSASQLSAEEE

HOXB6 [14] = target: HOXB6 (Homo sapiens, UniProt P17509 132-218)
Sequence of HOXB6 (Homo sapiens, UniProt P17509 132-218) (P17509 132-218): as the sequence (P17509 132-218 K202E) above, with E71K counted along it

ALX1 [15] = target: ALX1 (Homo sapiens, UniProt Q15699 118-204, L144V)
Sequence of ALX1 (Homo sapiens, UniProt Q15699 118-204, L144V) (Q15699 118-204 L144V): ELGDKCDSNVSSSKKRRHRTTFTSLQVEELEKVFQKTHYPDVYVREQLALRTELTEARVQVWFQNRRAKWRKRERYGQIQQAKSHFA

ALX3 [16] = target: ALX3 (Homo sapiens, UniProt O95076 139-225, N203Q)
Sequence of ALX3 (Homo sapiens, UniProt O95076 139-225, N203Q) (O95076 139-225 N203Q): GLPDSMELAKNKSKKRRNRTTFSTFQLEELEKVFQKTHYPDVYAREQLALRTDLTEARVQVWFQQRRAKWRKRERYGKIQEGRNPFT

ALX1 [17] = target: ALX1 (Homo sapiens, UniProt Q15699 118-204, L144R)
Sequence of ALX1 (Homo sapiens, UniProt Q15699 118-204, L144R) (Q15699 118-204 L144R): as the sequence (Q15699 118-204 L144V) above, with V27R counted along it

ALX3 [18] = target: ALX3 (Homo sapiens, UniProt O95076 139-225)
Sequence of ALX3 (Homo sapiens, UniProt O95076 139-225) (O95076 139-225): as the sequence (O95076 139-225 N203Q) above, with Q65N counted along it

ALX3 [19] = target: ALX3 (Homo sapiens, UniProt O95076 139-225, L168Q)
Sequence of ALX3 (Homo sapiens, UniProt O95076 139-225, L168Q) (O95076 139-225 L168Q): as the sequence (O95076 139-225 N203Q) above, with L30Q, Q65N counted along it

ALX3 [20] = target: ALX3 (Homo sapiens, UniProt O95076 139-225, L168V)
Sequence of ALX3 (Homo sapiens, UniProt O95076 139-225, L168V) (O95076 139-225 L168V): as the sequence (O95076 139-225 N203Q) above, with L30V, Q65N counted along it

ALX1 [21] = target: ALX1 (Homo sapiens, UniProt Q15699 118-204)
Sequence of ALX1 (Homo sapiens, UniProt Q15699 118-204) (Q15699 118-204): as the sequence (Q15699 118-204 L144V) above, with V27L counted along it

ALX3 [22] = target: ALX3 (Homo sapiens, UniProt O95076 139-225, N203S)
Sequence of ALX3 (Homo sapiens, UniProt O95076 139-225, N203S) (O95076 139-225 N203S): as the sequence (O95076 139-225 N203Q) above, with Q65S counted along it

MSX2 [23] = target: MSX2 (Homo sapiens, UniProt P35548 130-214, R199I)
Sequence of MSX2 (Homo sapiens, UniProt P35548 130-214, R199I) (P35548 130-214 R199I): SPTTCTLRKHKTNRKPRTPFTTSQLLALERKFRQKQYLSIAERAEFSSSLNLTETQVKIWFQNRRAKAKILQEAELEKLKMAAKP

MSX2 [24] = target: MSX2 (Homo sapiens, UniProt P35548 130-214)
Sequence of MSX2 (Homo sapiens, UniProt P35548 130-214) (P35548 130-214): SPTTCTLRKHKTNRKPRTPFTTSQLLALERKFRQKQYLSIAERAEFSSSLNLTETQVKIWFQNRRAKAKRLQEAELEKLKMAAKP

MSX2 [25] = target: MSX2 (Homo sapiens, UniProt P35548 130-214, F161Y)
Sequence of MSX2 (Homo sapiens, UniProt P35548 130-214, F161Y) (P35548 130-214 F161Y): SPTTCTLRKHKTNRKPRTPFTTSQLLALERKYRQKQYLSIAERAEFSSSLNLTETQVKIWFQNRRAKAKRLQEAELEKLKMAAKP

Sequence of PRRX1 (Homo sapiens, UniProt P54821 80-166) (P54821 80-166): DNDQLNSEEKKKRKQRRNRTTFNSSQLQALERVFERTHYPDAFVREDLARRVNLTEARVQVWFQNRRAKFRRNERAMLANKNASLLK
Sequence of PRRX1 (Homo sapiens, UniProt P54821 80-166, F113S) (P54821 80-166 F113S): as the sequence (P54821 80-166) above, with F34S counted along it
Sequence of VAX1 (Homo sapiens, UniProt Q5SQQ9 86-172, K157R) (Q5SQQ9 86-172 K157R): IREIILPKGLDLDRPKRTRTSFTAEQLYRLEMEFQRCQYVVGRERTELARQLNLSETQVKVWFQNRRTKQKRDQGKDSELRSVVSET
Sequence of VAX1 (Homo sapiens, UniProt Q5SQQ9 86-172, T142I) (Q5SQQ9 86-172 T142I): as the sequence (Q5SQQ9 86-172 K157R) above, with T57I, R72K counted along it
Sequence of VAX1 (Homo sapiens, UniProt Q5SQQ9 86-172) (Q5SQQ9 86-172): as the sequence (Q5SQQ9 86-172 K157R) above, with R72K counted along it

CCGTGTCC
binding signal (PRRX1 [1]): 9.3 upbm affinity estimate (log intensity, higher = more binding, comparable within an allelic series)
binding signal (VAX1 [2]): 6.98 upbm affinity estimate (log intensity, higher = more binding, comparable within an allelic series)
binding signal (VAX1 [3]): 7.18 upbm affinity estimate (log intensity, higher = more binding, comparable within an allelic series)
binding signal (PRRX1 [4]): 9.13 upbm affinity estimate (log intensity, higher = more binding, comparable within an allelic series)
binding signal (VAX1 [5]): 6.99 upbm affinity estimate (log intensity, higher = more binding, comparable within an allelic series)

GTCCCCCA
binding signal (PRRX1 [1]): 9.39 upbm affinity estimate (log intensity, higher = more binding, comparable within an allelic series)
binding signal (NKX2-6 [6]): 9.42 upbm affinity estimate (log intensity, higher = more binding, comparable within an allelic series)
binding signal (PRRX1 [4]): 9.22 upbm affinity estimate (log intensity, higher = more binding, comparable within an allelic series)

ACTTTAAG
binding signal (PRRX1 [1]): 10.1 upbm affinity estimate (log intensity, higher = more binding, comparable within an allelic series)
binding signal (NKX2-6 [7]): 12.5 upbm affinity estimate (log intensity, higher = more binding, comparable within an allelic series)
binding signal (NKX2-6 [8]): 10.3 upbm affinity estimate (log intensity, higher = more binding, comparable within an allelic series)
binding signal (PRRX1 [4]): 10.8 upbm affinity estimate (log intensity, higher = more binding, comparable within an allelic series)

CGGAACCG
binding signal (PRRX1 [1]): 9.35 upbm affinity estimate (log intensity, higher = more binding, comparable within an allelic series)
binding signal (PITX2): 7.68 upbm affinity estimate (log intensity, higher = more binding, comparable within an allelic series)
binding signal (PRRX1 [4]): 9.26 upbm affinity estimate (log intensity, higher = more binding, comparable within an allelic series)

CGTAAGTA
binding signal (PRRX1 [1]): 10 upbm affinity estimate (log intensity, higher = more binding, comparable within an allelic series)
binding signal (HESX1): 7.17 upbm affinity estimate (log intensity, higher = more binding, comparable within an allelic series)
binding signal (PRRX1 [4]): 11 upbm affinity estimate (log intensity, higher = more binding, comparable within an allelic series)

CAGGCCGC
binding signal (PRRX1 [1]): 9.29 upbm affinity estimate (log intensity, higher = more binding, comparable within an allelic series)
binding signal (HOXA2 [9]): 7.44 upbm affinity estimate (log intensity, higher = more binding, comparable within an allelic series)
binding signal (HOXA2 [10]): 10.3 upbm affinity estimate (log intensity, higher = more binding, comparable within an allelic series)
binding signal (HOXA2 [11]): 10.4 upbm affinity estimate (log intensity, higher = more binding, comparable within an allelic series)
binding signal (PRRX1 [4]): 9.35 upbm affinity estimate (log intensity, higher = more binding, comparable within an allelic series)
binding signal (HOXA2 [12]): 7.49 upbm affinity estimate (log intensity, higher = more binding, comparable within an allelic series)

GTCCCCAC
binding signal (PRRX1 [1]): 9.29 upbm affinity estimate (log intensity, higher = more binding, comparable within an allelic series)
binding signal (HOXB6 [13]): 9.01 upbm affinity estimate (log intensity, higher = more binding, comparable within an allelic series)
binding signal (PRRX1 [4]): 9.35 upbm affinity estimate (log intensity, higher = more binding, comparable within an allelic series)
binding signal (HOXB6 [14]): 9.13 upbm affinity estimate (log intensity, higher = more binding, comparable within an allelic series)

CCGGCCAG
binding signal (PRRX1 [1]): 8.97 upbm affinity estimate (log intensity, higher = more binding, comparable within an allelic series)
binding signal (HOXA2 [9]): 7.26 upbm affinity estimate (log intensity, higher = more binding, comparable within an allelic series)
binding signal (ALX1 [15]): 6.59 upbm affinity estimate (log intensity, higher = more binding, comparable within an allelic series)
binding signal (ALX3 [16]): 7.68 upbm affinity estimate (log intensity, higher = more binding, comparable within an allelic series)
binding signal (PITX2): 7.87 upbm affinity estimate (log intensity, higher = more binding, comparable within an allelic series)
binding signal (HOXA2 [10]): 9.96 upbm affinity estimate (log intensity, higher = more binding, comparable within an allelic series)
binding signal (ALX1 [17]): 6.61 upbm affinity estimate (log intensity, higher = more binding, comparable within an allelic series)
binding signal (ALX3 [18]): 7.75 upbm affinity estimate (log intensity, higher = more binding, comparable within an allelic series)
binding signal (VAX1 [2]): 6.85 upbm affinity estimate (log intensity, higher = more binding, comparable within an allelic series)
binding signal (ALX3 [19]): 7.66 upbm affinity estimate (log intensity, higher = more binding, comparable within an allelic series)
binding signal (ALX3 [20]): 7.61 upbm affinity estimate (log intensity, higher = more binding, comparable within an allelic series)
binding signal (VAX1 [3]): 6.97 upbm affinity estimate (log intensity, higher = more binding, comparable within an allelic series)
binding signal (HOXA2 [11]): 10.3 upbm affinity estimate (log intensity, higher = more binding, comparable within an allelic series)
binding signal (ALX1 [21]): 6.55 upbm affinity estimate (log intensity, higher = more binding, comparable within an allelic series)
binding signal (ALX3 [22]): 7.66 upbm affinity estimate (log intensity, higher = more binding, comparable within an allelic series)
binding signal (PRRX1 [4]): 9.42 upbm affinity estimate (log intensity, higher = more binding, comparable within an allelic series)
binding signal (HOXA2 [12]): 7.18 upbm affinity estimate (log intensity, higher = more binding, comparable within an allelic series)
binding signal (VAX1 [5]): 6.86 upbm affinity estimate (log intensity, higher = more binding, comparable within an allelic series)

ACCCCGGG
binding signal (PRRX1 [1]): 9.35 upbm affinity estimate (log intensity, higher = more binding, comparable within an allelic series)
binding signal (MSX2 [23]): 9.55 upbm affinity estimate (log intensity, higher = more binding, comparable within an allelic series)
binding signal (MSX2 [24]): 9.62 upbm affinity estimate (log intensity, higher = more binding, comparable within an allelic series)
binding signal (MSX2 [25]): 9.67 upbm affinity estimate (log intensity, higher = more binding, comparable within an allelic series)
binding signal (PRRX1 [4]): 9.33 upbm affinity estimate (log intensity, higher = more binding, comparable within an allelic series)

ACCGAGGG
binding signal (PRRX1 [1]): 8.94 upbm affinity estimate (log intensity, higher = more binding, comparable within an allelic series)
binding signal (ALX1 [15]): 6.46 upbm affinity estimate (log intensity, higher = more binding, comparable within an allelic series)
binding signal (ALX3 [16]): 7.64 upbm affinity estimate (log intensity, higher = more binding, comparable within an allelic series)
binding signal (ALX1 [17]): 6.47 upbm affinity estimate (log intensity, higher = more binding, comparable within an allelic series)
binding signal (ALX3 [18]): 7.78 upbm affinity estimate (log intensity, higher = more binding, comparable within an allelic series)
binding signal (ALX3 [19]): 7.65 upbm affinity estimate (log intensity, higher = more binding, comparable within an allelic series)
binding signal (ALX3 [20]): 7.64 upbm affinity estimate (log intensity, higher = more binding, comparable within an allelic series)
binding signal (ALX1 [21]): 6.38 upbm affinity estimate (log intensity, higher = more binding, comparable within an allelic series)
binding signal (ALX3 [22]): 7.63 upbm affinity estimate (log intensity, higher = more binding, comparable within an allelic series)
binding signal (PRRX1 [4]): 9.32 upbm affinity estimate (log intensity, higher = more binding, comparable within an allelic series)

CACGTGGC
binding signal (PRRX1 [1]): 9.17 upbm affinity estimate (log intensity, higher = more binding, comparable within an allelic series)
binding signal (NKX2-6 [6]): 9.61 upbm affinity estimate (log intensity, higher = more binding, comparable within an allelic series)
binding signal (PRRX1 [4]): 9.4 upbm affinity estimate (log intensity, higher = more binding, comparable within an allelic series)

CCTGGAAC
binding signal (PRRX1 [1]): 9.61 upbm affinity estimate (log intensity, higher = more binding, comparable within an allelic series)
binding signal (PRRX1 [4]): 9.32 upbm affinity estimate (log intensity, higher = more binding, comparable within an allelic series)

GGACAACC
binding signal (PRRX1 [1]): 9.36 upbm affinity estimate (log intensity, higher = more binding, comparable within an allelic series)
binding signal (PRRX1 [4]): 9.23 upbm affinity estimate (log intensity, higher = more binding, comparable within an allelic series)

GACTCTAA
binding signal (PRRX1 [1]): 10.1 upbm affinity estimate (log intensity, higher = more binding, comparable within an allelic series)
binding signal (PRRX1 [4]): 11.1 upbm affinity estimate (log intensity, higher = more binding, comparable within an allelic series)

— publication PMC11006913
